Measurements reported in ChEMBL document CHEMBL3988442, “University of Dundee, Small-Polar-MMV Screening Library” (2021).
For some of these results: Results with a measured potency or affinity are listed apart.

Key:
Parameters in all cases: scale not given: direction of the effect not stated beside the values
[1] = molecular target: Protein translocase subunit SecA (Escherichia coli (strain K12)) (UniProt P10408); test: Assay to Identify E. coli SecA ATPase Inhibitors; format: functional; details: 30 µM
[2] = molecular target: T1, Ubiquitin-activating enzyme e1, putative (Leishmania donovani (strain BPK282A1)) (UniProt E9BSI1); test: Leishmania donovani Ubiquitin Activating Enzyme (LdE1); format: functional; details: 30 µM
T1 sequence (whole entry): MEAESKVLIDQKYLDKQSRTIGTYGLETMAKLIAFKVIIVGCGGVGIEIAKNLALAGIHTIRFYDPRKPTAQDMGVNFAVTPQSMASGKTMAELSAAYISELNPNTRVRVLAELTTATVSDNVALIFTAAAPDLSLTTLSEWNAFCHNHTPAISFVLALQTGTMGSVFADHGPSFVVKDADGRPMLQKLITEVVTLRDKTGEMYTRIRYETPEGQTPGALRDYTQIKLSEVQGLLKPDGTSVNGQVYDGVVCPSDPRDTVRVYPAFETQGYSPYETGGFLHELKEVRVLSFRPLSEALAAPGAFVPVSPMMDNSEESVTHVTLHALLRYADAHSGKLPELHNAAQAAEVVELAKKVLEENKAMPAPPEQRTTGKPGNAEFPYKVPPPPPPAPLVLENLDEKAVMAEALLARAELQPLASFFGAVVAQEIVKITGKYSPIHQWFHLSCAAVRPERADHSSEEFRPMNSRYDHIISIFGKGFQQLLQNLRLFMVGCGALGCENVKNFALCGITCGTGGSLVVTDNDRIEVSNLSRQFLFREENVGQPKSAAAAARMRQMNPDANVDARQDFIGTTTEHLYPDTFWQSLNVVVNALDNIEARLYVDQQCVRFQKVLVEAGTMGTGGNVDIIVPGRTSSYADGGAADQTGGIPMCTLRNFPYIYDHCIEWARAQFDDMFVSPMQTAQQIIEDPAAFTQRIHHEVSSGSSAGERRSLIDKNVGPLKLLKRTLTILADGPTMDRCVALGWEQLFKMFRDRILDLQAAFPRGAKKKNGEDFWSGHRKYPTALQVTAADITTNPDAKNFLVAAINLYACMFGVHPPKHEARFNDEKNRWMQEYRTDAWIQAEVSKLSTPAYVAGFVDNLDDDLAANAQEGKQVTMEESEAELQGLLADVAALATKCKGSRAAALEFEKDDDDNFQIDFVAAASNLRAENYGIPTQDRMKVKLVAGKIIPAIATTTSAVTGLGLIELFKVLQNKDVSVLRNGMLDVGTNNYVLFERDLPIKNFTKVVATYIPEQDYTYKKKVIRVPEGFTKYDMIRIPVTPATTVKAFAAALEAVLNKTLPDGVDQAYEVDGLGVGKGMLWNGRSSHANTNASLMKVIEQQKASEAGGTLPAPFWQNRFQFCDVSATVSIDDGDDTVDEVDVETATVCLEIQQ

[3] = molecular target: AMP-activated protein kinase, AMPK (Homo sapiens) (UniProt P54646+O43741+P54619+Q9UGJ0+Q9Y478+Q13131+Q9UGI9); test: AMP-dependent Kinase enzyme assay. An in vitro enzyme assay that detects ADP turnover that is directly proportional to AMPK activity. This uses naive AMPK that is activated during the assay with MK-8722; format: functional; details: 30 µM
[4] = molecular target: Sialic acid-binding Ig-like lectin 9 (Homo sapiens) (UniProt Q9Y336); test: Hs-Siglec9 ALPHAscreen SOP 20170721; details: 10 µM
Trypanosoma cruzi = test: Trypanosoma cruzi phosphomannomutase and mannose-1-phosphate guanylyltransferase assay; format: functional; details: 10 µM
[5] = molecular target: T2, Arginase-2, mitochondrial (Homo sapiens) (UniProt P78540); test: in vitro enzyme assay to detect the production of urea directly proportional to the activity of Arginase II; format: functional; details: 33.3 µM; further: in the data most compounds retested in dose-response had high values
T2 sequence (whole entry): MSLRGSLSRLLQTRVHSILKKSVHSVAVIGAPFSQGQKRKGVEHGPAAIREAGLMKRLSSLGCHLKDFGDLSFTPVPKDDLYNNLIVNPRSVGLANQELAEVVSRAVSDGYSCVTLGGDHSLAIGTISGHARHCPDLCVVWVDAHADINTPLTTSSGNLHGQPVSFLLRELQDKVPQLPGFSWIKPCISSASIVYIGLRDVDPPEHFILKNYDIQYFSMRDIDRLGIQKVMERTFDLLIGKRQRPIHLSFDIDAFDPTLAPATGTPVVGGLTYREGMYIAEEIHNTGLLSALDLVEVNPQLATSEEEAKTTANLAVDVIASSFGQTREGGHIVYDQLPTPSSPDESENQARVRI

[6] = molecular target: T3, Proteasome subunit beta (Trypanosoma cruzi) (UniProt O96673); test: Trypanosoma cruzi proteasome chymotrypsin-like activity (TcProtChymo) assay.; further: in the data most compounds retested in dose-response had high values; format: functional; details: 9.37 µM
T3 sequence (whole entry): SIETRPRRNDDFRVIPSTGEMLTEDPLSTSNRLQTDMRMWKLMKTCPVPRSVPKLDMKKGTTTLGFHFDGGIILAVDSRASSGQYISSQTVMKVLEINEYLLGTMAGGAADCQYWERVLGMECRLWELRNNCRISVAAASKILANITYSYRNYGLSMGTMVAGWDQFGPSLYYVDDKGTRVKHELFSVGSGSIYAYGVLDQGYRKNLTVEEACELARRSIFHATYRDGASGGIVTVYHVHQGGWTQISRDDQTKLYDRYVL

Homo sapiens = organism: Homo sapiens; test: To identify inhibition of the IFN signalling (Jak-Stat) pathway via expression of an eGFP reporter gene under the control of an IFN-stimulated response element (ISRE) containing MxA promoter.; format: functional; details: 30 µM
[7] = molecular target: T4, Tyrosyl-tRNA synthetase, putative (Trypanosoma cruzi (strain CL Brener)) (UniProt Q4DSP6); test: Trypanosoma cruzi tyrosyl tRNA synthetase (TcYRS) _High Tyrosine SOP; format: functional; details: 30 µM; further: in the data most compounds retested in dose-response had high values
T4 sequence (whole entry): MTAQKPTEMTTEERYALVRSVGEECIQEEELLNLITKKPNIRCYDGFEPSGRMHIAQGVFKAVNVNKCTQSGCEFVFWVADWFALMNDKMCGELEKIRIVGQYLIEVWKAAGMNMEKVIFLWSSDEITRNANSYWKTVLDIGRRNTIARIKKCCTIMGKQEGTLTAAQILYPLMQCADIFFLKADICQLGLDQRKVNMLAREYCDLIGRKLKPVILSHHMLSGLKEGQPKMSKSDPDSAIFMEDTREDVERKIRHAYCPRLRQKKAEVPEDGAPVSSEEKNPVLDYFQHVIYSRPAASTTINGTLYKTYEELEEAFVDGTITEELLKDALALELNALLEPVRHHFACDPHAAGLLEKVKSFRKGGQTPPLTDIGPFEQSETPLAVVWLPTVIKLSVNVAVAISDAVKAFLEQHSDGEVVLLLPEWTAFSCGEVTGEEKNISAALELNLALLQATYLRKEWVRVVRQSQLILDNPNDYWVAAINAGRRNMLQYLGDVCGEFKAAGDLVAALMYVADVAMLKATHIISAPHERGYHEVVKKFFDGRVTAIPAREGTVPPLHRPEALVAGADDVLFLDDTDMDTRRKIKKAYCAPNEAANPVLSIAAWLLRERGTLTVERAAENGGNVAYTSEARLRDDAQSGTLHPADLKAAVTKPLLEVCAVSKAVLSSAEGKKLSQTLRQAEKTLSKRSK

[8] = molecular target: T4, Tyrosyl-tRNA synthetase, putative (Trypanosoma cruzi (strain CL Brener)); test: Trypanosoma cruzi tyrosyl tRNA synthetase (TcYRS) SOP; format: functional; details: 30 µM
[9] = molecular target: Chromo domain-containing protein 1 (Saccharomyces cerevisiae (strain ATCC 204508 / S288c) (Baker's yeast)) (UniProt P32657); test: ScCHD-1 Enzyme Inhibition Assay; format: functional; details: 30 µM; further: in the data most compounds retested in dose-response had high values
Chain of Chromo domain-containing protein 1 (Saccharomyces cerevisiae (strain ATCC 204508 / S288c) (Baker's yeast)) (P32657 whole entry, the tested form may be a part): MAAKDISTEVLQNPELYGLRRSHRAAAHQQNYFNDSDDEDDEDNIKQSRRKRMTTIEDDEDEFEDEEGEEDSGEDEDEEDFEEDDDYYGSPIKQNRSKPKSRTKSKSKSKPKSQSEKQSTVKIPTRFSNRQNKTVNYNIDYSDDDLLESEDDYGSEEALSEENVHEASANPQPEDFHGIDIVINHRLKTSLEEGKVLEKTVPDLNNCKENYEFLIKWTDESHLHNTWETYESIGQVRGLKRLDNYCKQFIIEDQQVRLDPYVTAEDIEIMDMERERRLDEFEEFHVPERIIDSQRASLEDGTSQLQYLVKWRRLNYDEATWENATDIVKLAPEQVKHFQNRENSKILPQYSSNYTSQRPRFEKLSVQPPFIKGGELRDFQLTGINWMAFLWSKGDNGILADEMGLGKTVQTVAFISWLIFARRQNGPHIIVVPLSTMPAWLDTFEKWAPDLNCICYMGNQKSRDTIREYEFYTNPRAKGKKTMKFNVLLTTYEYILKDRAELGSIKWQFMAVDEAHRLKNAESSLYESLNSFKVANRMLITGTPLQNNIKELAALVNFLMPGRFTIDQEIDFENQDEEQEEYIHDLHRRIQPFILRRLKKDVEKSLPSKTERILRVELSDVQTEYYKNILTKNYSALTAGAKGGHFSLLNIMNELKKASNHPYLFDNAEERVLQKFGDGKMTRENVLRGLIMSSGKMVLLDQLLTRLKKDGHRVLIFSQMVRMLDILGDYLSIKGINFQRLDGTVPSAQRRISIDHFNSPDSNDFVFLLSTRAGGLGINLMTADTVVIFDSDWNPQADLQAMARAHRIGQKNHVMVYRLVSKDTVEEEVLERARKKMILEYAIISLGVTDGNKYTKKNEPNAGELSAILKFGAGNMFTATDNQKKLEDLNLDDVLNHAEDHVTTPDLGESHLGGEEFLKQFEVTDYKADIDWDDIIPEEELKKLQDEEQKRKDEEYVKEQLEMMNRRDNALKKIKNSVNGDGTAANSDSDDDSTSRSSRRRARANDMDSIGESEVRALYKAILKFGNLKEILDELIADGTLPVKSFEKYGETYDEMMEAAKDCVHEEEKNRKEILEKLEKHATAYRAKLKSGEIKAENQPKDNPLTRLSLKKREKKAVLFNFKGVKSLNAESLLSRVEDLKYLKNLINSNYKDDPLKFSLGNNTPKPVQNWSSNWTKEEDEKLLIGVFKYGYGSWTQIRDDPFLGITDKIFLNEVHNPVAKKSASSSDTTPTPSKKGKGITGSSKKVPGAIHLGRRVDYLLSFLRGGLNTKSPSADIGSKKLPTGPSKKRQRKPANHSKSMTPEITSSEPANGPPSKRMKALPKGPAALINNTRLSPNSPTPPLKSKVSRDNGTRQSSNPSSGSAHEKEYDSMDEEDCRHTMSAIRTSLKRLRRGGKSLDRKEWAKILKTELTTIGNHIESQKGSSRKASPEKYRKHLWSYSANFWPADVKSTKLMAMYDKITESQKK

Chain of Protein translocase subunit SecA (Escherichia coli (strain K12)) (P10408 whole entry): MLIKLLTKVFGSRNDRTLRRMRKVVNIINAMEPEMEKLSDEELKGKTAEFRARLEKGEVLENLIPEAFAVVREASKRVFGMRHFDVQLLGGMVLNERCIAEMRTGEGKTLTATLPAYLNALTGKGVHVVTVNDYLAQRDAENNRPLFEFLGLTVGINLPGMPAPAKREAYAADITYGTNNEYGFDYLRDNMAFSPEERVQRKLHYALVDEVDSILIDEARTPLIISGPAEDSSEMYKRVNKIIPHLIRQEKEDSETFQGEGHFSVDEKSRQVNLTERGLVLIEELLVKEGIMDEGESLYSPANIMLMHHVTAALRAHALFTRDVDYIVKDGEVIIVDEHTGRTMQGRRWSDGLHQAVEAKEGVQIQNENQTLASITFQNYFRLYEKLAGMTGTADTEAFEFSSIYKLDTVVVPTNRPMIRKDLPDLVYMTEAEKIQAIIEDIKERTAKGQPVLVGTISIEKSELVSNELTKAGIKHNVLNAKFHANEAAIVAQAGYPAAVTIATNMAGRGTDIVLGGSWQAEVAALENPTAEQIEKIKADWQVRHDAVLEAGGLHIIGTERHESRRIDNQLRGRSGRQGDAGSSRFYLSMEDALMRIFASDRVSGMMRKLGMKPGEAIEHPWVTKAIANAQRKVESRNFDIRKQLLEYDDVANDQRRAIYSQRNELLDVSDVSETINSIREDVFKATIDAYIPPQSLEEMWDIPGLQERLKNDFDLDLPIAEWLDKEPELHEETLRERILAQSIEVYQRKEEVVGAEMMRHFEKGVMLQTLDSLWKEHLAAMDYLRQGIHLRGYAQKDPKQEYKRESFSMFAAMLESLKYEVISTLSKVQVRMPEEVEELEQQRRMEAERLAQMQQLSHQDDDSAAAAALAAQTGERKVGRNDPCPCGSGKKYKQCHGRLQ
Chain of Sialic acid-binding Ig-like lectin 9 (Homo sapiens) (Q9Y336 whole entry): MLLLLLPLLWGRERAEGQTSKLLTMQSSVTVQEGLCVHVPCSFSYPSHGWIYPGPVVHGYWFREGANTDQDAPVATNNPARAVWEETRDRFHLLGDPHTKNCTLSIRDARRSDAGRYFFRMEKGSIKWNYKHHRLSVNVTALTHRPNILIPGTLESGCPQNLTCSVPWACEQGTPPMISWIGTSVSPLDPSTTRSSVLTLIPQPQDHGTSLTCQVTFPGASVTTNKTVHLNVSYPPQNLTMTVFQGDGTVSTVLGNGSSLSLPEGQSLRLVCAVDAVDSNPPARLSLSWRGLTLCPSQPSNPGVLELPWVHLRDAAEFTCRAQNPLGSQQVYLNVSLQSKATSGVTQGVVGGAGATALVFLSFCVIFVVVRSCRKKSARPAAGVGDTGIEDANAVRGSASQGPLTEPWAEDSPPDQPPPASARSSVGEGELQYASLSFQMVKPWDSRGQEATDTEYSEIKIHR

Row | Compound | Percent Effect [1] | Percent Effect [2] | Percent Effect [3] | Percent Effect [4] | Percent Effect (Trypanosoma cruzi) | Percent Effect [5] | Percent Effect [6] | Percent Effect (Homo sapiens) | Percent Effect [7] | Percent Effect [8] | Percent Effect [9]
1 | O=C(Cn1c(=O)n(Cc2ccco2)c2ncccc21)Nc1ccccn1 | -8.13% | 1.35% | 4.77% | 2.6% | -6.13% | -4.41% | 9.2% | 3.38% | 5.38% | 1.3% | -0.416%
2 | CC(C)NC(=O)COc1nc(C(C)C)no1 | -4.66% | -2.7% | -12.4% | 41.5% | 9.07% | 16.2% | 4.48% | 6.57% | -0.529% | 9.76% | -4.43%
3 | CC1(C)CC(N2Cc3nc(N4CCOCC4)ncc3C2=O)CC(C)(C)N1 | -6.55% | 2.6% | 1.41% | 1.23% | -9.93% | 2.76% | 10.8% | 13.3% | 0% | -1.24% | -0.541%
4 | NC(=O)c1ccc(N2CCCCC2)c(NC(=O)c2cncc(Br)c2)c1 | -3.53% | 5.2% | 10.4% | 12.7% | 2.06% | -78.6% | 12.5% | 35.7% | 3.23% | 11.1% | -2.92%
5 | Cc1cc(CN2CCc3nn(C)c(=O)cc3C2)on1 | -2.46% | 12.5% | -228% | -1.88% | -0.0972% | 4.86% | 6.84% | -5.36% | -3.16% | -7.69% | -2.45%
6 | Cc1noc(C2CCCN(C(=O)c3ccc(Br)o3)C2)n1 (stereo not drawn) | -6.46% | 13% | -5.37% | -19.7% | 7.54% | -4.84% | 13.8% | 1.55% | 3.81% | 21.2% | -17.1%
7 | Cc1ncsc1C(=O)NC1CCN(Cc2cccnc2)CC1 | -7.38% | 10.4% | -1.95% | 18.2% | 5.43% | 2.85% | 7.94% | 15.2% | 6.8% | 14.6% | -11.8%
8 | O=C(Nc1cnn(CCN2CCOCC2)c1)c1cc(F)ccc1F | -1.54% | 7.89% | -3.4% | 20.5% | -1.32% | 1.53% | -3.17% | -12.4% | 4.41% | 9.76% | 3.02%
